# Test results published in publication PMC5540273 (PLoS ONE, 2017).
# Several values for one entry are separate records, joined by “and”; a condition that tells them apart may be missing. Identical values can stand only once. Like-named read-outs stand apart in the source and are kept apart here.
# What was measured:
# [1] = test system: PRKCD; conditions: concentration: 1 μM, replicates: in singlicate, n = 1
# [2] = test system: PRKCE; conditions: concentration: 1 μM, replicates: in singlicate, n = 1
# [3] = test system: PRKCH; conditions: concentration: 1 μM, replicates: in singlicate, n = 1
# [4] = test system: PRKCI; conditions: concentration: 1 μM, replicates: in singlicate, n = 1
# [5] = test system: PRKCQ; conditions: concentration: 1 μM, replicates: in singlicate; n = 1
# [6] = test system: PRKD1; conditions: concentration: 1 μM, replicates: in singlicate, n = 1
# [7] = test system: PRKD2; conditions: concentration: 1 μM, replicates: in singlicate, n = 1
# [8] = test system: PRKD3; conditions: concentration: 1 μM, replicates: in singlicate, n = 1
# [9] = test system: PRKG1; conditions: concentration: 1 μM, replicates: in singlicate, n = 1
# [10] = test system: PRKG2; conditions: concentration: 1 μM, replicates: in singlicate, n = 1
# [11] = test system: T1, PRKR; conditions: concentration: 1 μM, replicates: in singlicate; n = 1
# T1 construct: gene EIF2AK2
# [12] = test system: PRKX; conditions: concentration: 1 μM, replicates: in singlicate; n = 1
# [13] = test system: PRP4; conditions: concentration: 1 μM, replicates: in singlicate; n = 1
# [14] = test system: T2, PYK2; conditions: concentration: 1 μM, replicates: in singlicate; n = 1
# T2 construct: gene PTK2B
# [15] = test system: QSK; conditions: concentration: 1 μM, replicates: in singlicate, n = 1
# [16] = test system: RAF1; conditions: concentration: 1 μM, replicates: in singlicate, n = 1
# [17] = test system: RET; conditions: concentration: 1 μM, replicates: in singlicate, n = 1
# [18] = test system: RIOK1; conditions: concentration: 1 μM, replicates: in singlicate, n = 1
# [19] = test system: RIOK2; conditions: concentration: 1 μM, replicates: in singlicate, n = 1
# [20] = test system: RIOK3; conditions: concentration: 1 μM, replicates: in singlicate, n = 1
# 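Note: KINOMEscan kinase panel screen.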
compound,measurement,setting,value
Nc1nccc2scc(-c3ccc4c(c3)CCN4C(=O)Cc3cc(F)ccc3F)c12 [GSK2587663],%Inh,[1],0%
same,%Inh,[2],0%
same,%Inh,[3],16%
same,%Inh,[4],1%
same,%Inh,[5],24%
same,%Inh,[6],0%
same,%Inh,[7],18%
same,%Inh,[8],16%
same,%Inh,[9],9%
same,%Inh,[10],2%
same,%Inh,[11],0%
same,%Inh,[12],1%
same,%Inh,[13],10%
same,%Inh,[14],6%
same,%Inh,[15],16%
same,%Inh,[16],18%
same,%Inh,[17],65%
same,%Inh,[18],25%
same,%Inh,[19],3%
same,%Inh,[20],0%
CS(=O)(=O)CCNCc1ccc(-c2ccc3ncnc(Nc4ccc(OCc5ccccc5)c(Cl)c4)c3c2)o1.Cl [GW574783],%Inh,[1],0%
same,%Inh,[2],10%
same,%Inh,[3],27%
same,%Inh,[4],13%
same,%Inh,[5],20%
same,%Inh,[6],4%
same,%Inh,[7],12%
same,%Inh,[8],0%
same,%Inh,[9],0%
same,%Inh,[10],0%
same,%Inh,[11],0%
same,%Inh,[12],17%
same,%Inh,[13],12%
same,%Inh,[14],0%
same,%Inh,[15],2%
same,%Inh,[16],19%
same,%Inh,[17],0%
same,%Inh,[18],32%
same,%Inh,[19],6%
same,%Inh,[20],0%
COc1ccc(-c2nc3n(c2-c2ccncc2)CCC3)cc1 [SKF-104493],%Inh,[1]; 1 µM,0% and 8%
same,%Inh,[2]; 1 µM,45% and 8%
same,%Inh,[3]; 1 µM,6% and 7%
same,%Inh,[4]; 1 µM,0% and 50%
same,%Inh,[5],0%
same,%Inh,[6]; 1 µM,0% and 3%
same,%Inh,[7]; 1 µM,2% and 16%
same,%Inh,[8]; 1 µM,0% and 27%
same,%Inh,[9]; 1 µM,32% and 7%
same,%Inh,[10]; 1 µM,1% and 18%
same,%Inh,[11],0%
same,%Inh,[12],0%
same,%Inh,[13],13%
same,%Inh,[14],6%
same,%Inh,[15]; 1 µM,29% and 5%
same,%Inh,[16]; 1 µM,0% and 15%
same,%Inh,[17]; 1 µM,0% and 10%
same,%Inh,[18]; 1 µM,24% and 4%
same,%Inh,[19]; 1 µM,20% and 0%
same,%Inh,[20]; 1 µM,0% and 10%
Nc1nc(-c2ccc3c(N)n[nH]c3c2)cc(N2CCCCC2)n1 [GSK2228768],%Inh,[1],0%
same,%Inh,[2],0%
same,%Inh,[3],0%
same,%Inh,[4],6%
same,%Inh,[5],17%
same,%Inh,[6],0%
same,%Inh,[7],4%
same,%Inh,[8],6%
same,%Inh,[9],0%
same,%Inh,[10],8%
same,%Inh,[11],6%
same,%Inh,[12],35%
same,%Inh,[13],0%
same,%Inh,[14],0%
same,%Inh,[15],0%
same,%Inh,[16],7%
same,%Inh,[17],1%
same,%Inh,[18],64%
same,%Inh,[19],9%
same,%Inh,[20],28%
CCn1c(-c2ccncc2)nc2cnccc21 [SB-735216],%Inh,[1],0%
same,%Inh,[2],37%
same,%Inh,[3],12%
same,%Inh,[4],46%
same,%Inh,[5],8%
same,%Inh,[6],0%
same,%Inh,[7],4%
same,%Inh,[8],0%
same,%Inh,[9],2%
same,%Inh,[10],8%
same,%Inh,[11],0%
same,%Inh,[12],0%
same,%Inh,[13],18%
same,%Inh,[14],1%
same,%Inh,[15],27%
same,%Inh,[16],6%
same,%Inh,[17],0%
same,%Inh,[18],12%
same,%Inh,[19],20%
same,%Inh,[20],0%
Cl.c1ccc(Cn2ccc3cc(Nc4ncnc5ccccc45)ccc32)cc1 [GW275568],%Inh,[1],0%
same,%Inh,[2],8%
same,%Inh,[3],0%
same,%Inh,[4],31%
same,%Inh,[5],11%
same,%Inh,[6],0%
same,%Inh,[7],18%
same,%Inh,[8],13%
same,%Inh,[9],0%
same,%Inh,[10],28%
same,%Inh,[11],0%
same,%Inh,[12],17%
same,%Inh,[13],0%
same,%Inh,[14],0%
same,%Inh,[15],0%
same,%Inh,[16],20%
same,%Inh,[17],15%
same,%Inh,[18],20%
same,%Inh,[19],0%
same,%Inh,[20],0%
O=C(Nc1ccccc1)Nc1ccc(Oc2ccc3nccn3n2)cc1,%Inh,[1],10%
same,%Inh,[2],0%
same,%Inh,[3],0%
same,%Inh,[4],19%
same,%Inh,[5],0%
same,%Inh,[6],24%
same,%Inh,[7],6%
same,%Inh,[8],0%
same,%Inh,[9],13%
same,%Inh,[10],0%
same,%Inh,[11],0%
same,%Inh,[12],0%
same,%Inh,[13],0%
same,%Inh,[14],0%
same,%Inh,[15],0%
same,%Inh,[16],31%
same,%Inh,[17],0%
same,%Inh,[18],49%
same,%Inh,[19],0%
same,%Inh,[20],0%
CN1c2ccc(-c3ccc(C(=O)NCCO)cc3)cc2-c2[nH]ncc2S1(=O)=O,%Inh,[1],26%
same,%Inh,[2],12%
same,%Inh,[3],8%
same,%Inh,[4],0%
same,%Inh,[5],1%
same,%Inh,[6],0%
same,%Inh,[7],34%
same,%Inh,[8],0%
same,%Inh,[9],61%
same,%Inh,[10],9%
same,%Inh,[11],1%
same,%Inh,[12],0%
same,%Inh,[13],0%
same,%Inh,[14],6%
same,%Inh,[15],5%
same,%Inh,[16],0%
same,%Inh,[17],13%
same,%Inh,[18],30%
same,%Inh,[19],22%
same,%Inh,[20],17%
CSc1nn2c(=O)cc(N3CCOCC3)nc2n1Cc1cccc(Cl)c1Cl [GSK2347225],%Inh,[1],5%
same,%Inh,[2],6%
same,%Inh,[3],23%
same,%Inh,[4],27%
same,%Inh,[5],0%
same,%Inh,[6],0%
same,%Inh,[7],8%
same,%Inh,[8],0%
same,%Inh,[9],25%
same,%Inh,[10],0%
same,%Inh,[11],0%
same,%Inh,[12],23%
same,%Inh,[13],0%
same,%Inh,[14],31%
same,%Inh,[15],8%
same,%Inh,[16],6%
same,%Inh,[17],11%
same,%Inh,[18],34%
same,%Inh,[19],28%
same,%Inh,[20],19%
Nc1nc(-c2ccccn2)c(-c2ccnc3ccccc23)s1 [GW548057],%Inh,[1],0%
same,%Inh,[2],26%
same,%Inh,[3],9%
same,%Inh,[4],26%
same,%Inh,[5],3%
same,%Inh,[6],36%
same,%Inh,[7],25%
same,%Inh,[8],15%
same,%Inh,[9],17%
same,%Inh,[10],9%
same,%Inh,[11],1%
same,%Inh,[12],0%
same,%Inh,[13],66%
same,%Inh,[14],20%
same,%Inh,[15],0%
same,%Inh,[16],15%
same,%Inh,[17],23%
same,%Inh,[18],19%
same,%Inh,[19],0%
same,%Inh,[20],27%
Cl.Cl.c1ccc(-c2cc3ccncc3cc2OC2CCNCC2)cc1 [GSK1122999],%Inh,[1],33%
same,%Inh,[2],82%
same,%Inh,[3],86%
same,%Inh,[4],21%
same,%Inh,[5],21%
same,%Inh,[6],15%
same,%Inh,[7],7%
same,%Inh,[8],0%
same,%Inh,[9],0%
same,%Inh,[10],0%
same,%Inh,[11],0%
same,%Inh,[12],34%
same,%Inh,[13],0%
same,%Inh,[14],10%
same,%Inh,[15],7%
same,%Inh,[16],12%
same,%Inh,[17],28%
same,%Inh,[18],33%
same,%Inh,[19],0%
same,%Inh,[20],45%
C[C@@H]1CCN(C(=O)CO)C[C@@H]1N(C)c1ncnc2[nH]ccc12,%Inh,[1],22%
same,%Inh,[2],54%
same,%Inh,[3],0%
same,%Inh,[4],0%
same,%Inh,[5],0%
same,%Inh,[6],17%
same,%Inh,[7],6%
same,%Inh,[8],7%
same,%Inh,[9],95.3%
same,%Inh,[10],0%
same,%Inh,[11],0%
same,%Inh,[12],7%
same,%Inh,[13],0%
same,%Inh,[14],0%
same,%Inh,[15],0%
same,%Inh,[16],0%
same,%Inh,[17],0%
same,%Inh,[18],0%
same,%Inh,[19],0%
same,%Inh,[20],0%
Cn1ccc2ncnc(Nc3ccc(Oc4cccc(Cl)c4)c(Cl)c3)c21,%Inh,[1],30%
same,%Inh,[2],13%
same,%Inh,[3],3%
same,%Inh,[4],0%
same,%Inh,[5],60%
same,%Inh,[6],0%
same,%Inh,[7],30%
same,%Inh,[8],0%
same,%Inh,[9],0%
same,%Inh,[10],0%
same,%Inh,[11],0%
same,%Inh,[12],11%
same,%Inh,[13],11%
same,%Inh,[14],27%
same,%Inh,[15],2%
same,%Inh,[16],0%
same,%Inh,[17],10%
same,%Inh,[18],0%
same,%Inh,[19],18%
same,%Inh,[20],3%
COC(=O)c1cccc(NC(=O)NCCNc2ccnc(Nc3ccc(F)cc3)n2)c1 [GSK1379883],%Inh,[1],0%
same,%Inh,[2],6%
same,%Inh,[3],34%
same,%Inh,[4],24%
same,%Inh,[5],0%
same,%Inh,[6],21%
same,%Inh,[7],35%
same,%Inh,[8],0%
same,%Inh,[9],7%
same,%Inh,[10],0%
same,%Inh,[11],0%
same,%Inh,[12],4%
same,%Inh,[13],46%
same,%Inh,[14],0%
same,%Inh,[15],0%
same,%Inh,[16],11%
same,%Inh,[17],0%
same,%Inh,[18],23%
same,%Inh,[19],0%
same,%Inh,[20],31%
CCc1nc(-c2cccc(C)c2)c(-c2ccnc(NC(=O)c3ccccc3)c2)s1,%Inh,[1],20%
same,%Inh,[2],2%
same,%Inh,[3],4%
same,%Inh,[4],2%
same,%Inh,[5],0%
same,%Inh,[6],0%
same,%Inh,[7],0%
same,%Inh,[8],0%
same,%Inh,[9],0%
same,%Inh,[10],0%
same,%Inh,[11],0%
same,%Inh,[12],0%
same,%Inh,[13],10%
same,%Inh,[14],11%
same,%Inh,[15],0%
same,%Inh,[16],22%
same,%Inh,[17],0%
same,%Inh,[18],14%
same,%Inh,[19],8%
same,%Inh,[20],4%
Nc1nc(-c2ccc3c(N)n[nH]c3c2)cc(N2CCC[C@@H](C(=O)Nc3ccccc3)C2)n1.O=C(O)C(F)(F)F.O=C(O)C(F)(F)F [GSK2288359],%Inh,[1],0%
same,%Inh,[2],0%
same,%Inh,[3],0%
same,%Inh,[4],12%
same,%Inh,[5],7%
same,%Inh,[6],0%
same,%Inh,[7],1%
same,%Inh,[8],5%
same,%Inh,[9],13%
same,%Inh,[10],29%
same,%Inh,[11],0%
same,%Inh,[12],71%
same,%Inh,[13],26%
same,%Inh,[14],0%
same,%Inh,[15],0%
same,%Inh,[16],0%
same,%Inh,[17],0%
same,%Inh,[18],79%
same,%Inh,[19],12%
same,%Inh,[20],82%
